Compound activity (PubChem)
Gli-Sufu antag – Gli-Sufu pathway antagonists, primary screen, luciferase luminescence, Sufu-KO-LIGHT cells, uHTS | Sufu-KO-LIGHT fibroblasts, Gli luciferase reporter luminescence | inhibition, % at 5 µM | hit rate 0.74% among 340,000;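 active = inhibition above about 55%, limit read from the data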;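 also: 0% = DMSO-treated cells and 100% = wells with medium but no cells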
aSyn UTR inh – MLPCN primary screen, SNCA 5' untranslated region | hit rate 0.82% among 300,000 | inhibition, % (tested at 7.5 µM) | AID 1813, 2009 | alpha-synuclein 5'UTR reporter, inhibitor activity; in the data active = inhibition above about 60%; inconclusive = no clear call, values can overlap the other calls;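 also: H4 neuroglioblastoma cells stably carrying SNCA 5'UTR luciferase fusion; 0% = DMSO wells and 100% = positive control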
Shn3 3UTR inh – reduction of Shn3 3'UTR firefly luciferase signal, primary screen, Schnurri-3 inhibitor project, cell-based, Clone20 osteoblasts, set 2. Clone20 osteoblast Shn3 3'UTR firefly luciferase, 24 h. inhibition, % at 12.5 µM. hit rate 0.52% among 360,000. AID 588674, 2011;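 active = mean inhibition of at least 75% with every replicate also reaching 75%; inconclusive = mean inhibition at least 75% but some replicate below; inactive = mean inhibition below 75%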;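 also: 0% = median of neutral control wells and 100% = pilot-screen positive control compound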
Jurkat NFkB inh – inhibitors of induced NF-kB luciferase reporter, primary screen, TCR NF-kB activation inhibitor project, cell-based, luminescence, uHTS; Jurkat, PMA/ionomycin-induced NF-kB luciferase reporter; inhibition, % at 4 µM; hit rate 0.53% among 330,000; in the data active = inhibition above about 50%
697 NFkB inh – inhibitors of PMA/ionomycin-induced NF-kB reporter, 697 cells, primary screen, B-cell NF-kB inhibitor project, cell-based, luminescence, uHTS; 697 B-cell NF-kB luciferase reporter, 16 h; AID 435022, 2010; hit rate 0.33% among 330,000; inhibition, % at 4 µM; in the data active = inhibition above about 35%
TAG inh – inhibitors of triacylglycerol accumulation, primary screen, cell-based, uHTS, fluorescence, H9c2. H9c2 cells, Nile Red lipid (TAG) fluorescence; cells loaded with 200 µM oleic acid. hit rate 0.66% among 230,000. inhibition, % at 12.5 µM;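 active = pattern-corrected inhibition of lipid staining of at least 50% with the nuclear-stain viability signal not falling by more than 50%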;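 also: 0% = DMSO wells and 100% = triacsin C control wells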
Active calls of the source: *; u = inconclusive; x = no result given. Only some compounds are listed: those with a hit (about 2.3% of all), similar ones and a draw of the others.

SMILES	Gli-Sufu antag	aSyn UTR inh	Shn3 3UTR inh	Jurkat NFkB inh	697 NFkB inh	TAG inh
COc1ccc(C=O)cc1COc1ccc([N+](=O)[O-])c(C)c1	-0.8	33.4	-19.7	45.3	24.3	-9.5
O=C(OCn1ncc(Cl)c(Cl)c1=O)c1ccc(C(F)(F)F)cc1	0.2	-117.3	94.9*	3.6	-26.3	x
Cc1cc(C)c2c(CCl)cc(=O)oc2c1	-3.0	91.1*	-15.0	5.3	13.2	-9.3
CSc1ccccc1NC(=O)CSCc1ccc(C)cc1	-9.6	-112.8	-3.2	18.9	-7.6	x
Nc1[nH]n2c(=O)cc(-c3ccccc3)nc2c1N=Nc1ccc(S(N)(=O)=O)cc1	-3.1	11.1	3.4	3.1	22.2	x
COC(=O)C(NC(=O)c1ccco1)(Nc1nc(C)cs1)C(F)(F)F (stereo not drawn)	0.4	10.4	0.2	8.4	8.2	-3.7
O=C(NCCCN1CCOCC1)C(=O)N/N=C/c1c2ccccc2cc2ccccc12	13.0	66.7*	13.3	45.4	-22.0	x
C=C1[C@@H](O)[C@@H]2O[C@]3(CC[C@H](/C=C/[C@@H](C)[C@@H]4CC(C)=CC5(O[C@H](C[C@@](C)(O)C(=O)OC)CC[C@H]5O)O4)O3)CC[C@H]2O[C@@H]1[C@@H](O)C[C@H](C)[C@H]1OC2(CCCCO2)CC[C@H]1C (stereo partly drawn)	90.2*	x	x	-5.5	-12.9	x
Cc1[nH]c2c(Cl)cccc2c1CCNC(=O)C1CCCCC1C(=O)OCC(F)(F)F (stereo not drawn)	1.0	6.4	-9.3	-5.6	10.0	x
COc1ccc(C(=O)/C=C/C(=O)N(Cc2ccc3c(c2)OCO3)C(C(=O)NC2CCCCC2)c2ccncc2)c(O)c1 (stereo not drawn)	8.4	-10.1	-6.9	-9.3	6.4	x
CC(C)CC(=O)NC(c1cccs1)c1ccc2cccnc2c1O (stereo not drawn)	72.4*	74.0*	89.4*	28.9	-22.3	79.2
Cc1onc(-c2ccccc2Cl)c1C(=O)OCn1nnc2ccccc2c1=O	-1.8	16.5	1.2	-6.4	-21.9	x
O=C(O)Cc1sc(Nc2ccc(Cl)cc2)nc1-c1cccs1	-63.2	-187.7	x	-10.3	-23.5	x
O=C(N/N=C/c1cc(Cl)ccc1O)c1ccncc1	8.8	-2.0	u	21.3	-50.9	53.2*
CCCCCCN1C[C@H](n2cc(-c3ccc(F)cc3)nn2)[C@@H](O)C[C@@H]1c1ccc(Cl)cc1	x	x	95.4*	x	x	119.2
COc1ccccc1NC(=S)N=Nc1c(O)[nH]c2ccc(Br)cc12	7.3	8.0	27.7	41.2	2.4	50.4*
COC(=O)[C@]1(C)CCC[C@@]2(C)C3CC[C@@]4(C)C[C@]3(CCC21)CC(=O)N4 (stereo partly drawn)	29.5	x	6.4	2.0	-8.2	-13.1
O=C(CCCN1C(=O)/C(=C/c2ccc3c(c2)OCO3)SC1=S)Nc1cccc(C(=O)O)c1	24.2	72.9*	-3.7	13.6	18.0	18.0
Cc1ccc(C(=O)c2c(C)oc3c2C(=O)C(=O)c2ccccc2-3)cc1	-5.0	-21.2	96.3*	-9.7	11.1	82.4
O=C(CSc1nnc2n1CCCCC2)Nc1ccc(N2CCOCC2)cc1	5.5	-4.1	7.6	-0.6	8.5	7.9
O=C(Nc1ccc(N2CCN(C(=O)c3ccccc3)CC2)cc1)c1ccc2c(c1)OCCO2	6.8	-42.1	39.8	-22.8	-79.4	-10.9
COC(=O)c1ccc(COc2ccc3c(C)c(C)c(=O)oc3c2C)o1	-29.9	x	-2.7	x	x	x
COc1ccccc1-c1cc(C(=O)NC2CCN(C)CC2)c2ccc(Cl)c(C)c2n1	5.5	101.3*	19.6	43.6	19.7	102.6*
O=C(N[C@H]1C/C=C\C[C@H](CC(=O)N(CCO)Cc2ccccc2)C(=O)N[C@@H](c2ccccc2)COC1=O)OCC1c2ccccc2-c2ccccc21	66.5*	x	38.4	-3.1	-11.1	-19.4
CCCC(=O)Nc1sc(C)c(C)c1C#N	20.3	-23.6	-2.0	1.4	9.8	11.4
CC1CCC/C=C/C(=O)c2c(O)cc(O)cc2CC(=O)O1 (stereo not drawn)	-1.6	-153.2	87.4*	18.1	-106.1	x
CCOc1ccc(C(Nc2cccnc2)c2cc(Cl)c3cccnc3c2O)cc1 (stereo not drawn)	-2.7	66.8*	77.1	21.7	-47.7	x
C/C(CC(=O)Nc1ccccn1)=N\NC(=O)c1ccccc1O	-9.0	71.0*	17.6	0.7	-37.9	x
